Bioassay records as filed in PubChem.
DNA FID counter: counter-screen for HCV NS3 helicase inhibitors: DNA intercalator displacement; inhibition, % at 7.9 µM; DNA fluorescent intercalator displacement, fluorescence; hit rate 0.17% among 290,000; in the data active = inhibition above about 37%;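 also: 0% = vehicle and 100% = reference compound; higher means more ethidium bromide displaced from hairpin DNA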
ANO1 activ: activates or potentiates the mouse TMEM16A chloride channel. hit rate 0.3% among 340,000. HEK293 TMEM16A/YFP-H148Q/I152L, iodide quench fluorescence; stronger effect = lower value. AID 623877. Q8BHY3. B-score at 10 µM;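 active = fluorescence-ratio B-score plate-corrected deviation score at least 3 library SD below zero, with starting fluorescence score within 5 deviations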;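 also: channel opened by trigger with iodide after compound preincubation; score built on the fluorescence ratio of max minus min over baseline; more negative score means more quench and so TMEM16A activation or potentiation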
PP5 primary: PP5 (human) phosphatase inhibition. P53041. purified PP5c, OMFP substrate fluorescence. inhibition, % at 6.7 µM. hit rate 0.18% among 320,000. AID 1987;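 active = inhibition above the campaign's mean inhibition across all tested compounds plus 3 SD, cut at about 9.5% in these data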;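 also: 0% = DMSO only and 100% = 100 µM cantharidin control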
PP1 counter: PP1-alpha (human) inhibition in PP5 counter-screen | hit rate 0.9% among 320,000 | inhibition, % at 6.7 µM | purified PP1alpha, OMFP fluorescence;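 active = inhibition above the mean inhibition of all tested compounds plus 3 SD, computed separately for each screening campaign, cut at about 15% in these data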
PREPL inh: inhibitors of human prolyl oligopeptidase-like enzyme PREPL | recombinant PREPL, fluorescence polarization activity-based probe | inhibition, % at 5.96 µM | hit rate 0.68% among 320,000 | AID 2751; in the data active = inhibition above about 43%;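 also: 0% = enzyme with DMSO and 100% = wells lacking enzyme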
ANO1 block: mouse TMEM16A channel inhibition, primary screen; Q8BHY3; HEK293 TMEM16A/YFP iodide influx fluorescence, ionomycin; normalized B-score (activity score, 25-100; higher = stronger inhibition) at 10 µM; hit rate 1.2% among 310,000;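 active = ratio plate-corrected score three or more library SD toward inhibition, starting fluorescence score within five deviations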;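 also: score derived from kinetic fluorescence span divided by baseline fluorescence per well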
PP1 inh confirm: confirmation of human PP1 phosphatase inhibitors; shares compounds with PP1 counter; purified PP1alpha, OMFP substrate fluorescence; AID 2358; inhibition, % at 6.7 µM; hit rate 52% among 1,900;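 active = mean PP1 inhibition above a set limit taken from the earlier primary screen, cut at about 15% in these data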
PP5 counter: counter-screen for PP1 inhibitors: human PP5 phosphatase inhibition; shares compounds with PP1 counter; purified PP5c, OMFP fluorescence; inhibition, % at 6.7 µM; hit rate 4% among 1,900; AID 2360;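 active = mean PP5 inhibition over triplicate wells above about 9.5% taken from the earlier PP1 screen, limit read from the data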
Starred values were filed as active, the others as inactive; i = inactive; nt = no result shown. Only some compounds are listed: those with a hit (about 2.7% of all), similar ones and a draw of the others.

SMILES	DNA FID counter	ANO1 activ	PP5 primary	PP1 counter	PREPL inh	ANO1 block	PP1 inh confirm	PP5 counter
C=C(C)C1CC=C(C)/C(=N/NC(=O)CNc2ccc(C)cc2C)C1 (stereo not drawn)	-2.5	i	1.4	-3.8	11.3	i	nt	nt
COc1cc(OC)c(OC)cc1CN1CCN(Cc2cccn2C)CC1	6.8	i	-1.4	18.2*	2.9	i	3.6	5.0
Cc1ccc(/C=C/c2ccc3cccc(O)c3n2)s1	-13.7	i	2.6	19.8*	-1.6	i	15.5*	2.0
CCC1(C)SC(N)=NN1C(C)=O (stereo not drawn)	14.9	i	-0.2	-2.8	8.6	i	nt	nt
O=C(Cn1nc(Cc2cccnc2)c2ccccc2c1=O)NCc1ccc(F)cc1	-17.0	i	1.1	-0.5	7.0	i	nt	nt
O=C1/C(=C/C=C/c2ccco2)SC(=S)N1c1ccc(O)cc1	-8.2	i	-0.9	38.3*	9.6	i	6.3	-2.0
COc1cc(/C=N/Nc2nc(Nc3ccc(C)cc3)nc(-n3nc(C)cc3C)n2)cc(OC)c1OC	-17.6	i	4.1	22.2*	22.4	i	21.4*	0.3
CCOc1ccc(N2CSC3=C(C#N)C(c4ccco4)CC(=O)N3C2)cc1 (stereo not drawn)	-21.2	i	4.3	30.6*	23.3	i	13.4	13.0*
CCN(CC)CCN1C(=O)/C(=C\c2ccc(Cl)c([N+](=O)[O-])c2)SC1=Nc1ccc(OC)cc1	27.0	i	3.2	18.7*	-8.1	i	-5.9	1.6
COc1ccc(CCNC(=O)Cn2cnc3scc(-c4ccccc4)c3c2=O)cc1OC	-21.4	i	-1.8	2.0	7.0	i	nt	nt
CCN(CC)S(=O)(=O)c1cccc(NC(=O)COC(=O)/C=C/c2cccs2)c1	-21.3	i	0.5	3.6	9.1	i	nt	nt
Cn1cccc1C(=O)NCC(c1ccco1)N1CCCCC1 (stereo not drawn)	nt	i	2.6	-22.9	-9.0	i	nt	nt
Cn1nc(C(F)(F)F)c(-c2ccccc2)c1NC(=O)c1nccnc1C(=O)O	0.6	i	1.2	24.6*	5.9	i	-0.5	-2.7
COC(=O)c1ccccc1NC(=O)C/C(C)=N/NC(=O)Cc1ccc(Cl)cc1	-21.8	i	0.4	-1.5	-13.4	i	nt	nt
CCCC1(C)NC(=O)c2ccccc2O1 (stereo not drawn)	1.4	i	1.1	6.0	-6.1	i	nt	nt
COCc1nnc(NC(=O)c2ccc(S(=O)(=O)N(C)Cc3ccccc3)cc2)o1	-35.9	i	4.1	22.4*	-0.4	i	16.9*	3.8
CCN1C(=O)CS/C1=N\S(=O)(=O)c1ccc(Cl)cc1	-19.1	i	-0.1	-1.7	4.5	i	nt	nt
O=C(c1ccc(CNS(=O)(=O)c2ccc(Br)cc2)cc1)N1CCCCC1	-56.6	i	0.5	-2.2	6.0	i	nt	nt
COc1cc2c(C#N)c(N3CCCC3)nc(N)c2c(N)n1	2.5	i	2.4	0.4	12.0	i	nt	nt
CCOc1ccc(N=Nc2c(=O)[nH]n3c(=O)cc(C)[nH]c23)cc1	-16.4	i	8.7	18.7*	8.6	i	6.5	-7.4
CSCCC(NC(=O)c1ccccc1Cl)C(=O)NCC(c1ccco1)N1CCCCC1 (stereo not drawn)	nt	i	-1.6	44.6*	-3.2	i	-5.2	-1.8
O=C(Nc1ccc(N2CCN(C(=O)c3ccco3)CC2)cc1)c1ccc(Br)cc1	-29.9	i	0.6	20.9*	-3.6	i	39.3*	-1.6
CN(Cc1ccco1)S(=O)(=O)c1nnc(NC(=O)c2ccc(F)cc2)s1	-8.8	i	1.1	-0.1	-2.4	i	nt	nt
